# Experimental data: ChEMBL document CHEMBL1157539, “Thousands of chemical starting points for antimalarial lead identification” (Nature, 2010)
# Columns and labels:
# Type in all cases: functional
# Plasmodium falciparum [1] = experiment: GSK_TCMDC: Inhibition of Plasmodium falciparum 3D7 in whole red blood cells, using parasite LDH activity as an index of growth. Test compounds present at 2uM
# Plasmodium falciparum [2] = experiment: GSK_TCMDC: Inhibition of Plasmodium falciparum Dd2 in whole red blood cells, using parasite LDH activity as an index of growth. Test compounds present at 2uM
# HepG2 = experiment: GSK_TCMDC: Percent inhibition of human HepG2 cell line. Test compounds present at 10uM.
SMILES,Inhibition (Plasmodium falciparum [1]) [%],Inhibition (Plasmodium falciparum [2]) [%],Inhibition (HepG2) [%]
COc1ccc(C(=O)C2CCN(CCCCNC(=O)c3ccc(NC(=O)c4ccc(Cl)cc4)cc3)CC2)c(OC)c1,98,13,47
O=[N+]([O-])c1cc(C(c2ccc(O)c([N+](=O)[O-])c2)C(Cl)(Cl)Cl)ccc1O,93,98,2
Cc1ccc(C2(CN3CCC(NC(=O)c4cc[nH]n4)CC3)CCCCC2)cc1,97,96,0
CCOC(=O)c1c(NC(=O)c2ccccc2)sc2c(O)c(CNC3CCCCC3)ccc12,99,98,6
Cc1cccc2nc(-c3ccc(-c4ccc(NC(=O)NCc5ccc(F)cc5)cc4)cc3)[nH]c12,100,99,70
CCCc1ccc(NC(=O)c2ccc(CN3CCCN(Cc4cccc(O)c4)CC3)cc2)cc1.O=C(O)C(F)(F)F,100,63,51
CC(C)c1sc(-c2ccc(C(C)(C)C)cc2)nc1C(=O)NCCCN1CCCC1=O,96,92,0
CCOc1ccccc1C(=O)Nc1cccc(-c2nc3ncccn3c2C)c1,92,88,0
Cc1cc(=NN=Cc2cccc(F)c2)c2cc(F)ccc2[nH]1,100,99,7
CN1CCCN(Cc2ccc(-c3cccc(NC(=O)c4cccc(F)c4)c3)cc2)CC1.O=C(O)C(F)(F)F,91,12,28
O=C(Nc1ccc2c(c1)CCN2C1CCN(Cc2cccc(C(F)(F)F)c2)C1)c1ccco1 (centres undefined),95,92,4
N#Cc1cccc(C(=O)Nc2ccc(-c3cccc(CN4CCCC4)c3)cc2)c1.O=C(O)C(F)(F)F,100,79,15
N=C(N)NN=Cc1c[nH]c2ccc(-c3ccccc3)cc12.O=C(O)/C=C\C(=O)O,84,61,15
CN(C)CCNC(=O)[C@H](CC1CCCCC1)NC(=O)c1ccc(O)c(-c2ccc(Cl)c(Cl)c2)c1,98,97,0
Cl.ON=C1CCc2cc(-c3nc(-c4ccc(OCCN5CCCCC5)cc4)[nH]c3-c3ccncc3)ccc21,99,54,73
Cc1cccc2nc(-c3ccc(-c4cccc(CN5CCC(N)C5)c4)s3)[nH]c12.O=C(O)C(F)(F)F (centres undefined),95,78,16
Cc1cccc2nc(-c3ccc(-c4cccc(NC(=O)c5cnn6cccnc56)c4)cc3)[nH]c12,91,29,100
Nc1nccc2ccc(-c3cccc(OCc4ccccc4)c3)cc12.O=C(O)C(F)(F)F,100,81,47
O=C(Nc1ccc2c(c1)CCC2)N[C@H]1CCN(CCCCCNC(=O)C2CC2c2ccc(Cl)c(Cl)c2)C1 (some centres undefined),86,0,37
Cc1cccc2nc(-c3cccc(-c4cccc(NC(=O)COc5ccccc5C(N)=O)c4)c3)[nH]c12,100,88,22
CN(C)Cc1ccc(-c2cc3c(Nc4ccc(OCc5cccc(F)c5)c(Cl)c4)ncnc3s2)[nH]1,100,84,8
Cc1ccc(N2C(N)=NC(N)=NC2c2ccccc2)cc1.Cl (centres undefined),94,1,11
COc1ccc(OC(C)CNC(=O)c2cc([N+](=O)[O-])ccc2-c2ccc(OC)cc2)cc1 (centres undefined),92,44,18
COc1cc(C(F)(F)F)cc2[nH]c(CNCCCNc3nc4ccccc4[nH]3)cc12,100,2,59
COc1cc(NC(=O)/C=C/c2cccc3ccoc23)ccc1OCCN(C(C)C)C(C)C.Cl,90,5,22
Cl.Fc1cc(CN2CCCC2)ccc1OCCCN1CCN(c2cccc(Cl)c2Cl)CC1,82,15,67
O=c1cc(NCCCNC2CCCc3c2cc(Cl)c(Cl)c3Cl)[nH]c2ccccc12 (centres undefined),100,64,6
COc1ccc(NC(=O)c2cn(-c3ccc(C(C)(C)C)cc3)nc2C)cc1N1CCN(C)CC1,96,71,33
